Screening data as filed in PubChem.
The full list was thinned out, with hits kept by preference.
Pf Dd2 growth: inhibitors of Plasmodium falciparum Dd2 growth | P. falciparum Dd2 growth, SYBR Green, 72 h | Potency, µM (doses to about 28.9 µM), most hits filed as inhibitors | hit rate 4.3% among 120,000 | AID 1347417; active means well fitted inhibition curve with a large enough effect; further: nearly all actives have a fitted effect of over 65% in size
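Readout: SYBR Green fluorescence, 485 nm excitation, 535 nm emission, after ~16 h lysis at 37C. Before that, Dd2-infected red cells (2.5% hematocrit) grew 72 h with compound, 29 uM top final concentration.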
Large screens that a line does not name were inactive.

Cc1n[nH]c(C)c1CNC(=O)C1CCCCC(=O)N1 (stereo not given)	none
CCOc1ccccc1CN(CCc1ccc2c(c1)OCO2)Cc1cc(OC)c(OC)cc1OC	Pf Dd2 growth 4µM
COc1ccc(CC(=O)N[C@@H]2c3ccccc3C3(CCNCC3)[C@H]2OC)cc1	none
COc1ccc(Nc2ncc(C(=O)N3CCN(c4ccc(OC)cc4)CC3)c3ccccc23)cc1	none
O=C(c1[nH]nc2c1COc1ccccc1-2)N1CCCC(Cc2nc(C3CCOCC3)no2)C1 (stereo not given)	none
CC1CCC2(CC1)NC(=O)N(CC(=O)NC(C)c1ccccc1)C2=O (stereo not given)	none
COc1ccc(N2C(=O)[C@@H]3[C@@H](CCN3C(=O)C(C)(C)C)N(Cc3ccccc3)C2=O)cc1	none
Cn1nc(C2CCNCC2)n(Cc2ccccc2)c1=O	none
COCCOC1CN(C2CCN(S(=O)(=O)c3ccccc3)CC2)C12CCCCC2 (stereo not given)	none
CCn1ncc(N2CCC(NC(=O)CCC(C)C)CC2)cc1=O	none
CCCN1C(=O)CC[C@H]2CN(C(=O)Cc3cnc(C)[nH]c3=O)CC[C@H]21	none
COc1ccccc1Nc1c2c(nc3ccc(NC(=O)c4cccc(OC)c4OC)cc13)CCCC2	Pf Dd2 growth 5.62µM
O=C(Cc1ccccc1)Nc1ccc([C@@H](O)[C@H]2COCC(=O)N2Cc2ccncc2)cc1	none
Cc1ccc(NC(=O)CCCn2nc(C)c3c(C)n(-c4ccccc4)nc3c2=O)cc1Cl	none
Cc1nnc(-c2cc(-c3cnn(C)c3)ccn2)n1Cc1ccccc1	none
Cc1cc(C)n(-c2cccc(CN(C)C(=O)C3CCC(=O)N(Cc4ccccn4)C3)c2)n1 (stereo not given)	none
CN(C)c1nc2c(c(=O)[nH]1)CCN(Cc1ccc(F)cc1F)CC2	none
CCOc1ccc(C(=O)N2CCc3cc(OC)c(OC)cc3C2COc2ccc3c(C)cc(=O)oc3c2)cc1OCC (stereo not given)	Pf Dd2 growth 3.2µM
CCOC(=O)c1ccc(NC(=O)Cn2cccc2-c2nc(-c3ccc(OC)c(F)c3)no2)cc1	none
CN1CCC(NC[C@H]2O[C@@H](CO)[C@@H](O)[C@H]2N2CCN(c3ccc(F)cc3)CC2)CC1	none
CCOC(=O)C1CCCN(C(=O)c2cc3c(=O)[nH]c4ccc(C)cc4c3s2)C1 (stereo not given)	none
O[C@@H]1C[C@@H](c2nc(-c3ccc4c(c3)OCO4)no2)N(Cc2cc3ccccc3o2)C1	none
COc1ccccc1C(=O)N1CCC(N2CCCC2=O)CC1	none
COc1ccc(C(=O)N[C@@H]2CCC[C@@H]2C(=O)N2CCN(Cc3ccc(F)cc3)CC2)cc1	none
COc1ccc(CC(=O)Nc2sc3c(c2C(=O)Nc2c(C)cccc2C)CCCCC3)cc1	none
O=C(c1c(F)cccc1F)N1CCC(OC2CCN(Cc3ccccc3)CC2)CC1	Pf Dd2 growth 11.2µM
CCCc1cc(C(=O)N2CCC(n3nccc3NC(=O)c3ccccc3C)CC2)n(C)n1	none
CN1Cc2ccc(NCc3ccccc3)nc2C(C)(C(=O)NCCc2cnc[nH]2)C1 (stereo not given)	none
COc1ccc(C(=O)N2CCC(N3C[C@H](O)C[C@H]3C(=O)NCc3cccnc3)CC2)cn1	none
C=CCNC(=O)c1coc(COc2ccc3c(c2)C(c2ccc(C)cc2)N(C(=O)C2CC2)CC3)n1 (stereo not given)	none
Cn1cc(-c2ccccc2F)c2nc(COc3ccc(C(=O)O)cc3)cn2c1=O	none
O=C(O)CCCNc1cc(N2CCN(C3CCCCC3)CC2)c2noc3c2c1C(=O)c1ccccc1-3	Pf Dd2 growth 11µM
CC(C)(O)C#Cc1ccc(CN2CC[C@@H](c3ccc(F)cc3)[C@H](O)C2)s1	none
O=C(NC1CCCC1)c1ccc(CSc2nc3cccnc3n2Cc2ccc(F)cc2)cc1	none
CN(Cc1cccc(OCC(O)CN2CCOCC2)c1)Cc1ccc2nonc2c1 (stereo not given)	none
O=C(Cn1cc(S(=O)(=O)c2ccc(F)cc2)c(=O)c2cc3c(cc21)OCO3)Nc1ccccc1	none
Cn1nc(C2CCCN(C(=O)CCc3ccccc3)C2)n(-c2ccccc2)c1=O (stereo not given)	none
CN1C(=O)CS(=O)(=O)C12CCN(C(=O)c1ccncc1)CC2	none
COc1ccc(Nc2cnc3ccc(-c4ccc(OC)c(OC)c4)nn23)cc1OC	none
COc1ccc(-c2ccc3nc(-c4cc(F)cc(F)c4)oc3c2)c(OC)c1OC	none
COc1ccc(CCC(=O)NCC(=O)N2CCCCCNC(=O)CC2c2ccccc2)cc1 (stereo not given)	none
CCOC(=O)c1ccc(NC(=O)Cn2c(C)cc3nc4n(c(=O)c32)CCCCC4)cc1	none
CCOC(=O)c1ccc(NC(=O)c2ccc3c(c2)N(C)C2CCCCN2C3=O)cc1 (stereo not given)	none
COc1ccc(CNC(=O)c2noc(-c3ccc(C)cc3)n2)c(OC)c1	none
COc1ccc(-c2cc3ccc(O)c(CN4CCN(C)CC4)c3oc2=O)cc1OC	Pf Dd2 growth 11µM
COc1cccc(C(=O)NCCC2CCN(C(=O)Nc3ccccc3F)CC2)c1	none
COc1ccc(-c2ccc3c(c2)C(=O)N2CCN(C(=O)C4CCNCC4)C[C@@H]2C(=O)N3)c(OC)c1	none
CCC[C@H]1CN(S(=O)(=O)c2cnn(CCC)c2)C[C@@H]1N	Pf Dd2 growth 11µM
CCOC(=O)c1ccc(NC(=O)CC2Sc3ccc(C(F)(F)F)cc3NC2=O)cc1 (stereo not given)	none
c1cncc(CN2CCC(Oc3nccnc3N3CCc4ccccc43)C2)c1 (stereo not given)	Pf Dd2 growth 3.55µM
CCCNC(=O)C(NC(=O)c1cccc(OC)c1)C1CCN(C(=O)c2cccc(OC)c2)CC1 (stereo not given)	none
Cc1ccc(C)c(N2CCN(c3nc4ccccc4c(=O)n3-c3ccccc3)CC2)c1	none
Cn1nccc1C(=O)N1CCC(N2CC3CC(C2)[C@H]2CCCC(=O)N2C3)CC1 (stereo not given in full)	none
Cc1cccc(CC(=O)N2CCC3(CC2)CC(OCC2CC2)CCO3)c1 (stereo not given)	none
CC[C@H]1CN(C(=O)NC(C)C)CC[C@H]1CC(=O)NCc1cccc2ccccc12	none
COC(=O)c1ccc2nc(C[C@@H]3C[C@@H](C(C)C)[C@H](CNCc4ccccc4F)C=C3C)[nH]c2c1	Pf Dd2 growth 4.47µM
CC(C)c1nc2c(c(-c3ccc(O)cc3)n1)CCN(Cc1ccc(C(F)(F)F)cc1)CC2	Pf Dd2 growth 1.78µM
COc1cccc(C(=O)N2CCC3(CC2)N(C)C(=O)CS3(=O)=O)c1	none
COc1ncccc1-c1cc(C(=O)NCc2c(C)cc(C)[nH]c2=O)c2c(c1)N(C)CCO2	none
O=C(NC1CCc2n[nH]c(=O)n2CC1)c1n[nH]c2ccccc12 (stereo not given)	none
CN(CC1(CO)CCOCC1)C(=O)c1cc(COc2ccccc2)[nH]n1	none
COc1ccc(C2C=C(c3ccccc3)Nc3nc(NC(=O)/C=C/c4ccc(Cl)cc4)nn32)cc1 (stereo not given)	Pf Dd2 growth 10µM
O=C(Cn1ccn2nc(-c3ccc(F)cc3)c(CO)c2c1=O)Nc1ccc2c(c1)CCC2	none
COc1ccc(-c2nc(C3CC3)nc3c2CCN(Cc2ccc(C#N)cc2)CC3)cc1	Pf Dd2 growth 7.9µM
O=C(NCCc1ccccc1)c1ccc2c(c1)N(Cc1c(F)cccc1Cl)C(=O)CS2	none
O=C1CCN(S(=O)(=O)c2ccccc2)CCCN(C(=O)c2cccs2)CCN1	none
C#CCN(C)Cc1nc(C2(O)CCN(C3CCC3)CC2)cs1	Pf Dd2 growth 10µM
C#CCNC(=O)C[C@@H]1c2nc(NC(=O)c3c(F)cccc3F)sc2C[C@@H]2[C@](C)(CO)[C@H](O)CC[C@]21C	none
CCCC(=O)N1CCc2cc(OC)c(OC)cc2C1COc1ccccc1OC (stereo not given)	Pf Dd2 growth 13µM
